Calls of active or inactive are those of the source. Rule for the calls: active = hit-call score of the fitted dose curve at least 0.9, where 1 is the maximum; inactive = score below 0.9.
Assays:
[1] = read-out: Interferon-gamma inducible Protein 10 (IP10), CXCL10 (gene 3627); experiment: BSK_hDFCGF_IP10: BioMAP Diversity Plus: hDFCGF Assay for Interferon-gamma inducible Protein 10 (IP10) Biomarker Activity (AID 2283053); conditions: primary human foreskin fibroblasts; actives raise or lower the signal
In short: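 ELISA read-out of IP-10 (CXCL10) from primary human skin fibroblasts, 24 h after compound addition. Gain or loss of signal versus DMSO baseline, bidirectional curve fitting.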

[2] = read-out: Urokinase-type plasminogen activator receptor (uPAR), PLAUR (gene 5329); experiment: BSK_CASM3C_uPAR: BioMAP Diversity Plus: CASM3C Assay for Urokinase-type plasminogen activator receptor (uPAR) Biomarker Activity (AID 2283054); conditions: primary human coronary artery smooth muscle cells; actives raise or lower the signal;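 note: cell-surface uPAR protein level quantified by ELISA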
[3] = read-out: Vascular cell adhesion molecule 1 (VCAM1), VCAM1 (gene 7412); experiment: BSK_CASM3C_VCAM1: BioMAP Diversity Plus: CASM3C Assay for Vascular cell adhesion molecule 1 (VCAM1) Biomarker Activity (AID 2283055); conditions: primary human coronary artery smooth muscle cells; actives raise or lower the signal;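 note: VCAM-1 protein level quantified by ELISA on the cells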
[4] = read-out: Epidermal growth factor receptor (EGFR), EGFR (gene 1956); experiment: BSK_hDFCGF_EGFR: BioMAP Diversity Plus: hDFCGF Assay for Epidermal growth factor receptor (EGFR) Biomarker Activity (AID 2283057); conditions: primary human foreskin fibroblasts; actives raise or lower the signal
In short: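 ELISA readout of EGFR on human dermal fibroblasts (primary foreskin cells), 24 h post-dosing; bidirectional curve fit vs DMSO baseline, gain or loss of signal scored.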

[5] = read-out: Interleukin-8 (IL8), CXCL8 (gene 3576); experiment: BSK_hDFCGF_IL8: BioMAP Diversity Plus: hDFCGF Assay for Interleukin-8 (IL8) Biomarker Activity (AID 2283058); conditions: primary human foreskin fibroblasts; actives raise or lower the signal
In short: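 ELISA read-out of IL-8 from primary human foreskin fibroblast cultures taken 24 h after dosing; values are bidirectional fits relative to DMSO vehicle.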

[6] = BSK_hDFCGF_Proliferation: Cell Proliferation Assessment in the BioMAP Diversity Plus: hDFCGF Assay (AID 2283059); conditions: primary human foreskin fibroblasts;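 note: curves fitted for both rise and fall of signal versus DMSO baseline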
In short: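 Steps: dose primary human dermal fibroblasts (foreskin); […] fix in 10% TCA; stain with 0.1% SRB; read 560 nm; fit gain or loss of signal against DMSO.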

[7] = read-out: Macrophage colony-stimulating factor (MCSF), CSF1 (gene 1435); experiment: BSK_hDFCGF_MCSF: BioMAP Diversity Plus: hDFCGF Assay for Macrophage colony-stimulating factor (MCSF) Biomarker Activity (AID 2283060); conditions: primary human foreskin fibroblasts; actives raise or lower the signal
In short: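 ELISA read-out of M-CSF in human dermal foreskin fibroblast cultures, 24 h after chemical dosing; gain or loss of signal fitted bidirectionally relative to DMSO baseline.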

[8] = BSK_hDFCGF_SRB: Viability Assessment in the BioMAP Diversity Plus: hDFCGF Assay (AID 2283061); conditions: primary human foreskin fibroblasts;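 note: cells exposed to compound for 24 h before the read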
In short: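 Primary human foreskin fibroblasts; 24 h post-dose; fixed 10% TCA, stained 0.1% SRB, A560 read; total protein as overt cytotoxicity measure; curves fit bidirectionally vs DMSO control.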

[9] = read-out: Monokine induced gamma interferon (MIG), CXCL9 (gene 4283); experiment: BSK_hDFCGF_MIG: BioMAP Diversity Plus: hDFCGF Assay for Monokine induced gamma interferon (MIG) Biomarker Activity (AID 2283063); conditions: primary human foreskin fibroblasts; actives raise or lower the signal
In short: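 Fibroblasts (human foreskin, primary) dosed, 24 h, MIG by ELISA; fit bidirectional vs DMSO.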

[10] = read-out: Vascular cell adhesion molecule 1 (VCAM1), VCAM1 (gene 7412); experiment: BSK_hDFCGF_VCAM1: BioMAP Diversity Plus: hDFCGF Assay for Vascular cell adhesion molecule 1 (VCAM1) Biomarker Activity (AID 2283065); conditions: primary human foreskin fibroblasts; actives raise or lower the signal;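 for AC50: VCAM-1 protein level quantified by ELISA after 24 h chemical exposure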
In short: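 ELISA read-out of VCAM-1 on human skin fibroblasts, 24 h post-dose; gain or loss of signal fitted bidirectionally against DMSO baseline.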

[11] = read-out: Plasminogen activator inhibitor-1 (PAI1), SERPINE1 (gene 5054); experiment: BSK_hDFCGF_PAI1: BioMAP Diversity Plus: hDFCGF Assay for Plasminogen activator inhibitor-1 (PAI1) Biomarker Activity (AID 2283066); conditions: primary human foreskin fibroblasts; actives raise or lower the signal
In short: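 ELISA readout of PAI-1 from primary human skin fibroblast cultures, 24 h after compound addition. Gain or loss of signal was fitted bidirectionally against DMSO baseline.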

[12] = read-out: Intercellular Adhesion Molecule 1 (ICAM1), ICAM1 (gene 3383); experiment: BSK_KF3CT_ICAM1: BioMAP Diversity Plus: KF3CT Assay for Intercellular Adhesion Molecule 1 (ICAM1) Biomarker Activity (AID 2283067); conditions: primary human keratinocytes with fibroblasts; actives raise or lower the signal
In short: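 ELISA readout of ICAM-1; KF3CT human skin co-culture (keratinocytes + foreskin fibroblasts), 24 h post-dose; gain/loss fit vs DMSO baseline.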

[13] = read-out: Interferon-gamma inducible Protein 10 (IP10), CXCL10 (gene 3627); experiment: BSK_KF3CT_IP10: BioMAP Diversity Plus: KF3CT Assay for Interferon-gamma inducible Protein 10 (IP10) Biomarker Activity (AID 2283068); conditions: primary human keratinocytes with fibroblasts; actives raise or lower the signal
In short: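 KF3CT co-culture (keratinocytes + foreskin fibroblasts), 24 h compound, IP-10 by ELISA; bidirectional fit vs DMSO baseline.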

[14] = BSK_KF3CT_SRB: Viability Assessment in the BioMAP Diversity Plus: KF3CT Assay (AID 2283069); conditions: primary human keratinocytes with fibroblasts;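 note: total protein by sulforhodamine B staining as a cytotoxicity measure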
In short: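 Cytotoxicity was gauged by SRB staining (0.1% SRB, 10% TCA fixation, 560 nm) of parallel cultures at 24 h. The cells were primary human skin keratinocytes co-cultured with fibroblasts, and activity was fitted in both directions against DMSO.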

[15] = read-out: Interleukin-1 alpha (IL1a), IL1A (gene 3552); experiment: BSK_KF3CT_IL1a: BioMAP Diversity Plus: KF3CT Assay for Interleukin-1 alpha (IL1a) Biomarker Activity (AID 2283070); conditions: primary human keratinocytes with fibroblasts; actives raise or lower the signal
In short: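 IL-1a was detected by ELISA 24 h after chemical treatment of a co-culture of human skin keratinocytes and foreskin fibroblasts. Gain or loss of signal was fitted against the DMSO baseline.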

[16] = read-out: TIMP metallopeptidase inhibitor 2 (TIMP2), TIMP2 (gene 7077); experiment: BSK_KF3CT_TIMP2: BioMAP Diversity Plus: KF3CT Assay for TIMP metallopeptidase inhibitor 2 (TIMP2) Biomarker Activity (AID 2283071); conditions: primary human keratinocytes with fibroblasts; actives raise or lower the signal
In short: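 ELISA readout of TIMP-2 in keratinocyte plus foreskin fibroblast co-cultures (human skin primary cells), 24 h post-dose. Gain or loss of signal fitted relative to DMSO.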

[17] = read-out: Transforming growth factor beta 1 (TGFb1), TGFB1 (gene 7040); experiment: BSK_KF3CT_TGFb1: BioMAP Diversity Plus: KF3CT Assay for Transforming growth factor beta 1 (TGFb1) Biomarker Activity (AID 2283072); conditions: primary human keratinocytes with fibroblasts; actives raise or lower the signal
In short: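 Read-out: ELISA for TGF-b1 in keratinocyte/foreskin fibroblast human skin co-culture, 24 h after dosing; bidirectional curve fit vs DMSO baseline; gain or loss of signal scored.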

Measured: AC50

OCC(CO)(CO)CO
inactive: all assays above

CCCCN1C(=O)[C@@H]([C@H](O)C2CCCCC2)NC(=O)C12CCN(Cc1ccc(Oc3ccc(C(=O)O)cc3)cc1)CC2
active: [1] 31.2 µM | [6] 20 µM | [8] 20 µM | [10] 31 µM
not listed: [16]
inactive: all other assays above

O=C1CN(N=Cc2ccc([N+](=O)[O-])o2)C(=O)N1
active: [6] 30.6 µM
inactive: all other assays above

Source: PubChem BioAssay (EPA / NIEHS)
